Among all 350,000 compounds or so, about 9,900 (2.8%) were called active. Inconclusive results (about 15%) are left out. The call rests on the fitted dose curve; in most records, active means well fitted activation curve with a large enough effect; inconclusive means small, poorly fitted or top-dose-only effect; inactive means no such curve, though single readings can be large or run the other way. The entries come from a sample that favours actives as a whole. Where a call stands in place of a potency, no number is given.
Potency means the concentration at half of the fitted maximal effect.

The assay can be described thus: A quantitative high throughput screen for small molecules that induce DNA re-replication in MCF 10a normal breast cells. Further: nearly all actives have a fitted effect of over 50% in size. Particulars: MCF 10A DNA re-replication, Hoechst nuclear intensity, 48 h; series mostly up to 46.1 µM.
On to `O=C(CSc1nccn1-c1cccc(F)c1)NC1CCCC1`, for which the Potency result is “inactive”. Take `C/C=C/c1ccc(OCC(=O)OCC(=O)Nc2c(C)nn(-c3ccccc3)c2C)c(OC)c1`: the Potency result was “inactive”. As to `Cc1ccc(OCCNC(=O)CN2C(=O)NC3(CCCC3)C2=O)cc1`, the Potency result is “inactive”. As for `COc1cc(OC)cc(C(=O)NCC(=O)OCC(=O)NC(C)CCc2ccccc2)c1` (stereo not drawn), the Potency entry was “inactive”. For `CC(=O)c1c(N2CCN(c3ccc(F)cc3)CC2)nc(=S)n(-c2ccccc2)c1C`, the Potency result is “inactive”.

For `Cc1ccc(S(=O)(=O)c2c(COC(=O)c3cccc(Cl)c3)c(-c3ccccc3)nn2C)cc1`, the Potency result is “inactive”. In the case of `CC(NCC(=O)Nc1ccccc1C(=O)NC1CC1)c1ccccc1Cl` (stereo not drawn), the Potency entry was “inactive”. `Cc1csc(NC(=O)c2ccc(-c3ccc(Cl)cc3Cl)o2)n1`: the Potency is 18.4 µM (active).

`CCOC(=O)N1CCN(C(=O)C2CCCN(c3ncnc4c3sc3cccc(F)c34)C2)CC1` (stereo not drawn): the Potency result was “inactive”. Regarding `Cc1ccc(S(=O)(=O)CC(=O)Nc2nnc(C)s2)cc1`, the Potency entry was “inactive”. Take `COc1ccccc1N(CCOc1ccccc1)S(=O)(=O)c1ccccc1`: the Potency result is “inactive”. Regarding `Cc1ccc(OCCC(=O)Nc2ccc(S(=O)(=O)Nc3nccs3)cc2)cc1`, the Potency result is “inactive”. Turning to `CNC(=O)COC(=O)c1cc(-c2ccc(OC)cc2)nc2ccccc12`, the Potency entry was “inactive”. In the case of `C[C@@H](NC(=O)OC(C)(C)C)c1nnc(S(=O)(=O)Cc2ccccc2)o1`, the Potency was 18.4 µM (active).

Regarding `COc1ccc(C2(CNC(=O)Cc3ccc(OC)c(OC)c3)CCCC2)cc1`, the Potency result was “inactive”.

In the case of `Cc1cc(=O)n2[nH]c(-c3cccc(Cl)c3)cc2n1`, the Potency result was “inactive”. As to `Cc1ccc(NC(=O)[C@H](Cc2ccccc2)NC(=O)C2CCNCC2)cc1`, the Potency entry is “inactive”. The same measure for `COc1ccccc1CCNC(=O)C(=O)NCCC1CCCCN1S(=O)(=O)c1cccs1` (stereo not drawn): “inactive”. For the compound `CCCCCCc1cc2cc(-c3nnc(-c4ccccc4)o3)c(=O)oc2cc1O`, the Potency is 1.46 µM (active). For the compound `O=C(Nc1nc2ccc([N+](=O)[O-])cc2s1)c1ccc(S(=O)(=O)N2CCCc3ccccc32)cc1`, the Potency was 2.59 µM (active). For `COc1ccccc1-c1sc2ccccc2c1-c1ccc(C(C)=O)cc1`, the Potency result was “inactive”. `COc1cccc(NC(=O)CN(C)C(=O)/C=C/c2cc(OC)ccc2OC)c1`: the Potency entry was “inactive”.

`CSc1nnc(NC(=O)c2nc(S(=O)(=O)Cc3ccc(C)cc3)ncc2Cl)s1`: the Potency is 1.16 µM (active). As to `Cc1ccc(N(NC(=O)C(C)(C)O)C(=O)c2ccccc2)cc1C`, the Potency result is “inactive”. Regarding `COc1ccccc1C(=O)Nn1c(-c2cccs2)nc2ccccc2c1=O`, the Potency result was “inactive”. Take `CC(C)n1c(-c2cccs2)nc2ccccc21`: the Potency entry was “inactive”. As to `COc1cc(/C=C/C(=O)OCC(=O)c2ccccc2)cc(OC)c1OC`, the Potency entry was “inactive”. As to `CCCC(=O)Nc1ccc(C(=O)N/N=C/c2ccc[nH]2)cc1`, the Potency was 16.4 µM (active). As for `COc1ccc(Cc2nnc(N/N=C/c3ccccc3O)[nH]c2=O)cc1OC`, the Potency is 10.3 µM (active). As to `COc1ccc(/C=C/C(=O)Nc2cccnc2)cc1OC`, the Potency result was “inactive”. As for `CCN(CC)c1ccc(NC(=O)CN2C(=O)NC3(CCc4ccccc43)C2=O)cc1` (stereo not drawn), the Potency result was “inactive”. Take `CC1=CC(=NNS(=O)(=O)c2ccc([N+](=O)[O-])cc2)CC(C)(C)C1`: the Potency entry is “inactive”. As to `CC(=O)NC1=NN(C(C)=O)C(C)(c2ccc(Cl)s2)S1` (stereo not drawn), the Potency was 8.2 µM (active). In the case of `O=C(COC(=O)c1ccc([N+](=O)[O-])o1)NC12CC3CC(CC(C3)C1)C2`, the Potency entry is “inactive”. For `COc1ccccc1N1CC(C(=O)Nc2ccc(S(=O)(=O)N3CCOCC3)cc2)CC1=O` (stereo not drawn), the Potency result is “inactive”. With `Cc1ccsc1C(=O)NNC(=O)COc1ccc(Br)cc1`, the Potency result is “inactive”. Take `COc1ccccc1N1CC(C(=O)NCCN2C(=O)S/C(=C\c3cccnc3)C2=O)CC1=O` (stereo not drawn): the Potency result is “inactive”. For `COC(=O)c1c(NC(=O)COc2ccc(Cl)cc2Cl)sc2c1CC(C)(C)NC2(C)C` the value was 3.26 µM (active); for `FC(F)(F)c1nnc2c3ccccc3c(Cl)nn12`, 20.6 µM (active); for `Nc1ncnc2c1ncn2[C@@H]1O[C@H](CNS(=O)(=O)c2ccc(-c3ccno3)s2)[C@@H](O)[C@H]1O`, “inactive”. On to `O=Cc1c(Nc2ccccc2Cl)nc2ccccn2c1=O`, for which the Potency result was “inactive”. For the compound `Cc1cccc(NC(=O)c2ccc([N+](=O)[O-])o2)c1`, the Potency was 2.91 µM (active). `O=C(c1cnccn1)N1CCN(S(=O)(=O)c2cccc(Cl)c2)CC1`: the Potency result was “inactive”. Consider `Cc1cc(C)nc(SCC(=O)c2ccc(Cl)cc2)n1`, for which the Potency entry is “inactive”. With `Cc1noc(C)c1NC(=O)Nc1ccc2c(c1)C(=O)N([C@H](C)CO)C[C@H](C)[C@@H](CN(C)C(=O)Nc1ccccc1)O2`, the Potency entry is “inactive”. The same measure for `Cc1cc(C)cc(-c2nnc(SCC(=O)NC3CC3)o2)c1`: “inactive”. With `O=C1C=C(c2cccc(Br)c2)C[C@@H](c2ccc(F)cc2)C1`, the Potency entry was “inactive”. For `COC(=O)[C@]1(Cc2ccccc2)N[C@H](CN(C)S(=O)(=O)c2ccc(OC(F)(F)F)cc2)[C@@H]2C(=O)N(Cc3ccccc3)C(=O)[C@@H]21`, the Potency result was “inactive”. Take `CC(=O)C[C@H](O)CC(=O)[C@@H]1OC(=O)[C@@H](C)C/C=C\Cc2ccccc21`: the Potency entry is “inactive”. Regarding `CN1c2ccc([N+](=O)[O-])cc2C(C)(C)C12C=Cc1cc(C(=O)O)ccc1O2` (stereo not drawn), the Potency result is “inactive”. As to `COc1ccccc1NC(=O)/C=C/C(=O)O`, the Potency entry is “inactive”.

For `Cc1ccc(N=C2NC(=O)/C(=C/C=C/c3ccco3)S2)cc1C`, the Potency is 7.31 µM (active).

Take `FC(F)(F)c1nnc2ccc(N3CCN(c4ccccc4)CC3)nn12`: the Potency entry was “inactive”. For the compound `CC1(C)C(=O)CCC2(C)C1=CCC1C2C(=O)CC2(C)C1CCC2(O)C(=O)CO` (stereo not drawn), the Potency entry was “inactive”.

On to `COC[C@@H]1NS(=O)(=O)c2ccc(Br)cc2O[C@H]1c1ccccc1`, for which the Potency result was “inactive”. For the compound `COc1ccc(CNc2nnnn2C)cc1`, the Potency result was “inactive”.

For `COc1ccc(C(=O)C(C)OC(=O)c2cccc(S(=O)(=O)Nc3c(C)n(C)n(-c4ccccc4)c3=O)c2)cc1` (stereo not drawn), the Potency entry was “inactive”.

Regarding `O=C(O)c1ccc(Cn2cnc3c(=S)nc[nH]c32)cc1`, the Potency result was “inactive”. The same measure for `COc1ccc2nc(Nc3nc(-c4cc5ccccc5oc4=O)cs3)sc2c1`: 5.8 µM (active); for `Cc1cc(C(=O)NC2CC(C)(C)Cc3c2cnn3-c2ccccc2)n[nH]1` (stereo not drawn): “inactive”. With `NC(=O)c1ncn([C@@H]2O[C@H](CN=C3NS(=O)(=O)c4ccccc43)[C@@H](O)[C@H]2O)n1`, the Potency entry is “inactive”. For `Cc1cc(C)nc(N/N=C/c2ccc([N+](=O)[O-])o2)n1`, the Potency entry is “inactive”. `O=C(Nc1ccncc1)c1ccc(Cl)c([N+](=O)[O-])c1`: the Potency entry was “inactive”. Consider `NC(N)=N/N=C/c1ccc(Cl)c([N+](=O)[O-])c1`, for which the Potency result is “inactive”. `O=C(COC(=O)c1ccc(Br)o1)NC12CC3CC(CC(C3)C1)C2`: the Potency result is “inactive”. For `CCCSc1nc(NCc2ccco2)c2c3c(sc2n1)COC(C)(CC)C3` (stereo not drawn) the value was 23.1 µM (active); for `O=C(O)C(CCc1ccccn1)c1ccccc1` (stereo not drawn), “inactive”; for `COc1cc(OC)cc(-c2c(-c3cccs3)c3cc(-c4ccc(OC)nc4)ccc3n2C)c1`, “inactive”.

Source of the values: PubChem BioAssay AID624296 (National Center for Advancing Translational Sciences (NCATS), 2012).
